# Measurements from PubChem BioAssay.
# Values joined by “and” are separate entries in the source; they are usually repeats but may differ in a detail not shown here. Equal entries are not always repeated. Results filed as inconclusive are left out. A structure can be active in one record and inactive in another. Active and inactive are the calls of the source.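 The calls were made as follows, unless noted: active = compounds killing one labelled cell type while sparing the other, by normalised counts and ratio limits, not self-fluorescent; inactive = the rest.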
# What was measured:
# [1] = circadian clock period modulators, cell-based, LOPAC library, luminescence reporter (AID 2774; call rule not given here;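 also: values are relative to mean of DMSO wells on each plate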); settings: circadian reporter cells, at 7 µM, actives lie on both sides
# [2] = system: Hepatitis C virus NS3 helicase; experiment: HCV NS3 helicase inhibitors, primary screen, biochemical, fluorescence polarization, LOPAC1280 library (AID 687035; in the data active = inhibition above about 37%); settings: Purified HCV NS3 helicase, Cy5-dT15 ssDNA binding fluorescence polarization; stronger effect = higher value; concentration not given here
# [3] = Cy5 fluorescence quenching or enhancement artefacts, artefact control for HCV NS3 helicase inhibitor project, biochemical, LOPAC1280 (AID 687037; call rule not given here); settings: Cy5-DNA-NS3h complex fluorescence interference counterscreen
# [4] = differential killing of epithelial or mesenchymal cells, primary screen, imaging, PC-3E GFP, TEM4-18 mCherry, co-culture (AID 1345086); settings: imaging cell counts, at 1 µM; for red/green cell ratio (normalised): actives lie on both sides, counts scaled to control wells, 1 = unselective;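 as to all read-outs here: cells exposed to compound for 72 h before imaging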;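 as to red/green cell ratio (normalised): normalised mesenchymal count divided by normalised epithelial count so high means epithelial killing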
# [5] = system: Aerobactin synthetase IucA (Klebsiella pneumoniae); experiment: IucA aerobactin synthetase inhibitors, biochemical, Tocris library, absorbance (AID 1345561; call rule not given here;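 also: 100% = enzyme without compound and 0% = no enzyme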); settings: purified IucA enzyme assay, absorbance (OD) read-out; stronger effect = lower value;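 tested at 8 µM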
# [6] = sensitizers of A549 cells to miR-34 induction, primary screen, imaging, A549 dox-inducible miR-34, nuclei and caspase counts (AID 1347080;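 active = compounds whose cell count with miR-34 switched on is under 0.7 times the count with it off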); settings: A549 miR-34 inducible, Hoechst nuclei count, 48 h
# [7] = viability rescue of complex I mutant cybrids, primary screen, cell-based, galactose medium, ATP luminescence (AID 1645843;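 active = z-score of at least 1.8 in each of two replicates, scored against plate mean and spread of sample wells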;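 also: positive z means more ATP and so rescue of galactose-driven cybrid death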); settings: complex I mutant cybrid cells, 72 h, stronger effect = higher value
# [8] = hESC survival regulators, cell-based (AID 493140; call rule not given here;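 also: cells exposed to compounds for four days before counting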); settings: human embryonic stem cell survival screen; stronger effect = higher value
# [9] = liver-stage malaria parasite growth inhibition, primary screen, cell-based, HepG2, luciferase luminescence, HepG2 viability (AID 624349; in the data active = parasite load remaining mostly below about 12%, no sharp cut-off; inactive = mostly above about 10%;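 also: 100% = mean of DMSO negative control wells on the same plate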); settings: P. berghei liver stage in HepG2, luciferase luminescence, concentration not given here; parasite load remaining: stronger effect = lower value; viability: measured here: HepG2 viability without parasites
# [10] = growth inhibition of DIPG glioma cells, dose response, cell-based, SU-DIPG-XVII, MIPE5.0, CellTiter-Glo, qHTS (AID 1347060; cut-off not given, nearly all actives have AC50 up to about 26 µM); settings: SU-DIPG-XVII viability, CellTiter-Glo ATP luminescence
# [11] = growth inhibition of DIPG glioma cells, dose response, cell-based, SU-DIPG-XIII, MIPE4.0, CellTiter-Glo, qHTS (AID 1347061; cut-off not given, nearly all actives have AC50 up to about 37 µM;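 also: cells exposed to compound for 48 hours before readout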); settings: SU-DIPG-XIII viability, CellTiter-Glo ATP luminescence
# [12] = viability loss in pontine glioma line – cell-based, SU-DIPG-XXV, MIPE5.0, CellTiter-Glo, qHTS, dose response (AID 1347065; cut-off not given, nearly all actives have AC50 up to about 26 µM;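 also: cells exposed to compound for 48 hours before ATP readout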); settings: CellTiter-Glo ATP luminescence
# [13] = SU-DIPG-VI glioma cell viability, MIPE4.0 library, CellTiter-Glo luminescence, qHTS (AID 1347066; cut-off not given, nearly all actives have AC50 up to about 30 µM;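 also: cells exposed to compound for 48 hours before readout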); settings: CellTiter-Glo ATP luminescence
# [14] = JHH-DIPG-1 glioma cell viability, MIPE5.0 library, CellTiter-Glo luminescence, qHTS (AID 1347067; cut-off not given, nearly all actives have AC50 up to about 26 µM;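 also: cells exposed to compound for 48 hours before readout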); settings: JHH-DIPG-1 glioma viability, CellTiter-Glo ATP luminescence
# [15] = SU-DIPG-XXV glioma cell viability, MIPE5.0 library, qHTS (AID 1347068; cut-off not given, nearly all actives have IC50 up to about 30 µM)
# [16] = survival rescue of mitochondrial mutant cells in low glucose, primary screen, MELAS cybrids, Rieske KO mouse fibroblasts, CellTiter-Glo (AID 1508586;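 active = mean z-score across replicates of 1.96 or higher in either the MELAS or the Rieske mutant cell line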;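 also: z relative to plate mean and SD of compound and empty wells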)
# [17] = measured here: epithelial PC-3E GFP cell survival
# [18] = measured here: mesenchymal TEM4-18 mCherry cell survival
# [19] = stronger effect = lower value, cell number ratio, induced over uninduced
# [20] = measured here: relative caspase fold change +Dox/-Dox
# [21] = measured here: total cells with miR-34 induction, stronger effect = lower value
# [22] = measured here: total cells without miR-34 induction
smiles,measurement,setting,value
O=C(O)c1ccccc1Nc1cccc(OCc2ccc3ccccc3n2)c1,period change,[1],-0.125 h (inactive)
same,inhibition,[2],0% (inactive)
same,fluorescence ratio (interference),[3],1 (inactive)
same,red/green cell ratio (normalised),[4],0.86 (inactive)
same,normalised cell number,[4]; [17],1.35
same,normalised cell number,[4]; [18],1.16
same,remaining activity,[5],112% (inactive)
same,fold change,[6]; [19],0.992 (inactive) and 0.929 (inactive)
same,fold change,[6]; [20],0.944 and 0.452
same,cell count,[6]; [21],9820 and 8230
same,cell count,[6]; [22],9900 and 8860
same,z-score,[7],2.17 (active) and -0.695 (inactive)
CC(=O)O[C@H]1CC[C@@]2(C)C(CC[C@]3(C)C2CC=C2C4CC(C)(C)CC[C@]4(C)CC[C@]23C)C1(C)C (stereo not given in full),red/green cell ratio (normalised),[4],1.1 (inactive)
same,normalised cell number,[4]; [17],1.04
same,normalised cell number,[4]; [18],1.15
Cc1ccc([C@H](C)CC(=O)N2C(=S)O[C@H]3Cc4ccccc4[C@H]32)cc1,red/green cell ratio (normalised),[4],0.95 (inactive)
same,normalised cell number,[4]; [17],1.05
same,normalised cell number,[4]; [18],1
O=c1c(O)c(-c2ccc(O)cc2)oc2cc(O)cc(O)c12,survival,[8],7.5 (inactive)
same,parasite load remaining,[9],80.6% (inactive)
same,viability,[9],69.5%
same,red/green cell ratio (normalised),[4],1 (inactive)
same,normalised cell number,[4]; [17],1.03
same,normalised cell number,[4]; [18],1.03
same,remaining activity,[5],107% (inactive)
same,outcome,[10],inactive
same,outcome,[11],inactive
same,outcome,[12],inactive
same,outcome,[13],inactive
same,outcome,[14],inactive
same,outcome,[15],inactive
same,fold change,[6]; [19],0.974 (inactive) and 0.869 (inactive) and 0.836 (inactive)
same,fold change,[6]; [20],0.804 and 0.921 and 1.47
same,cell count,[6]; [21],9050 and 8750 and 6630
same,cell count,[6]; [22],9290 and 10100 and 7930
same,z-score,"[16]; MELAS cybrid survival, CellTiter-Glo 48 h, stronger effect = higher value",-0.357 (inactive)
same,z-score,"[16]; Rieske KO mouse fibroblast survival, CellTiter-Glo 72 h",0.291
same,z-score,[7],-0.765 (inactive)
OCC(O)C(O)C(O)C(O)C(O)CO (stereo not given),red/green cell ratio (normalised),[4],0.95 (inactive)
same,normalised cell number,[4]; [17],0.96
same,normalised cell number,[4]; [18],0.91
Oc1ccc(Oc2cnc3ccc(Cl)cc3n2)cc1,red/green cell ratio (normalised),[4],0.74 (inactive)
same,normalised cell number,[4]; [17],1.41
same,normalised cell number,[4]; [18],1.05
C[C@@H](Oc1ccc(Oc2ccc3ncc(Cl)nc3c2)cc1)C(=O)O,red/green cell ratio (normalised),[4],0.86 (inactive)
same,normalised cell number,[4]; [17],1.19
same,normalised cell number,[4]; [18],1.03
COC(=O)C[C@H]1C2(C)CC34OC5(C)O[C@]6(C7/C(=C(/O)C(C)C)C(=O)O[C@@H](c8ccoc8)[C@]7(C)C(OC(C)=O)[C@@H](OC(C)=O)[C@]6(O5)C13C)[C@H](OC(C)=O)[C@@]4(O)C2OC(=O)C(C)C (stereo not given in full),red/green cell ratio (normalised),[4],1.02 (inactive)
same,normalised cell number,[4]; [17],1.08
same,normalised cell number,[4]; [18],1.1
Cc1cc(O)c(C(=O)c2c(O)cccc2O)c(C(=O)O)c1,red/green cell ratio (normalised),[4],0.99 (inactive)
same,normalised cell number,[4]; [17],1.15
same,normalised cell number,[4]; [18],1.14
O=C(NCC1O[C@@H](OC2C(NC(=O)c3ccccc3)C[C@@H](NC(=O)c3ccccc3)[C@H](OS(=O)(=O)O)[C@H]2OC2OC(COS(=O)(=O)O)C(OC3OC(CNC(=O)c4ccccc4)[C@@H](OS(=O)(=O)O)[C@H](OS(=O)(=O)O)[C@H]3NC(=O)c3ccccc3)C2OS(=O)(=O)O)[C@H](NC(=O)c2ccccc2)[C@@H](OS(=O)(=O)O)C1OS(=O)(=O)O)c1ccccc1 (stereo not given in full),red/green cell ratio (normalised),[4],0.97 (inactive)
same,normalised cell number,[4]; [17],0.96
same,normalised cell number,[4]; [18],0.93
CC[C@@H](C)CC(=O)N1C(=S)O[C@@H]2Cc3ccccc3[C@@H]21,red/green cell ratio (normalised),[4],0.94 (inactive)
same,normalised cell number,[4]; [17],1.12
same,normalised cell number,[4]; [18],1.05
COC(=O)c1cc(OC)cc(OC(=O)c2c(O)cc3cc(C)oc(=O)c3c2O)c1O,red/green cell ratio (normalised),[4],0.92 (inactive)
same,normalised cell number,[4]; [17],0.94
same,normalised cell number,[4]; [18],0.86
C=C1[C@@H](C)C2[C@H](Cc3c[nH]c4ccccc34)NC(=O)[C@]23C(=O)/C=C/[C@H](O)C(=O)/C(C)=C/[C@@H](C)C/C=C/[C@H]3[C@@H]1O (stereo not given in full),red/green cell ratio (normalised),[4],1.13 (inactive)
same,normalised cell number,[4]; [17],0.96
same,normalised cell number,[4]; [18],1.08
